Only a selection was taken, and hits are over-represented in it overall.
NOMO-1 viab: STK33 inhibitor candidate reducing NOMO-1 cell viability; 37,000 tested, 7.5% active; NOMO-1 AML viability, CellTiter-Glo luminescence, 72 h; inhibition, % (no concentration beside the values); AID 2330; in the data active means inhibition above about 80%
STK33 inh: human STK33 kinase inhibition; ADP-Glo luminescence, MBP substrate; AID 2322; Q9BYT3; inhibition, % at 12.5 µM; 27,000 tested, 0.44% active; in the data active means inhibition above about 20%
p53 PUMA act: re-activators of the mutant p53 pathway. activation, % at 9.98 µM. AID 624151. 28,000 tested, 1.5% active. SW480 PUMA-promoter luciferase, p53 mutant reactivation; in the data active means activation above about 52%
ID4 binder: ID4 (human) binding; calls only; small molecule microarray, Flag-ID4 binding, fluorescence F/B; P47928; 31,000 tested, 1.2% active; AID 624137; call rule not given here;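 further: a binder raises fluorescence above local background on the spot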
Target sequence (P47928 whole entry, looked up): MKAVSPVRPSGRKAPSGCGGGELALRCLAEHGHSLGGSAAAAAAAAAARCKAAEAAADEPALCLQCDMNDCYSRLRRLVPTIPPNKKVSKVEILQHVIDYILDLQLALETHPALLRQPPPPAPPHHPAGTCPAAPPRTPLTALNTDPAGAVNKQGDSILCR
* = called active by the depositor; i = inactive; ? = inconclusive; . = no result shown; + = active, no number.

SMILES	NOMO-1 viab	STK33 inh	p53 PUMA act	ID4 binder
COc1ccc(NC(=O)Nc2ccc3c(c2)CC(=O)N([C@@H](C)CO)C[C@@H](C)[C@@H](CN(C)C)O3)cc1	-5	.	1	i
COc1ccc(S(=O)(=O)N(C)C[C@@H]2Oc3c(NC(=O)Nc4ccc(F)cc4)cccc3C(=O)N([C@H](C)CO)C[C@@H]2C)cc1	33	.	.	.
CC(=O)c1cccc(-n2c(CCC(=O)O)ccc2-c2ccc(C)cc2)c1	17	-6	11	+
O=C1CN(C(=O)/C=C/c2ccccc2)C(c2ccccc2)c2cc(Br)ccc2N1 (stereo unspecified)	89*	.	.	.
COc1cc(C(=O)N=C2C(C)=CC(=O)C=C2C)cc(OC)c1OC	135*	.	.	.
CCc1ccc(/C(C#N)=C/C=C/c2ccccc2)cc1	115*	.	.	.
COc1cc([C@@H]2c3cc4c(cc3C(OC3O[C@@H]5COC(C)O[C@H]5[C@H](O)[C@H]3O)C3COC(=O)[C@@H]32)OCO4)cc(OC)c1O (stereo partly specified)	101*	1	.	.
Cc1noc(C)c1NC(=O)N(C)C[C@@H]1Oc2ccc(NC(=O)CCN3CCOCC3)cc2CC(=O)N([C@@H](C)CO)C[C@@H]1C	15	7	-6	i
O=C(CCN1C(=O)c2ccccc2C1=O)Oc1ccc2c3c(c(=O)oc2c1)CCC3	4	.	.	.
C[C@@H]1CN([C@@H](C)CO)C(=O)c2cccc(NC(=O)CCCCCC(=O)Nc3ccccc3N)c2O[C@@H]1CN(C)Cc1ccc(Cl)c(Cl)c1	126*	.	.	.
Cc1cc(OCC(=O)Nc2cccc(-c3nnc(-c4ccccc4)o3)c2)cc(C)c1Cl	52	-2	?	i
Cc1ccc(OCC(=O)Nc2cccc(C(=O)O)c2C)cc1	18	-9	66*	i
Cn1c(=O)[nH]c(=O)c2c1ncn2CCNCc1ccco1	-20	-1	0	+
Cc1oc2c(c1C(=O)NCCCn1ccnc1)C(=O)c1ccccc1C2=O	141*	.	.	.
C[C@@H]1CN([C@@H](C)CO)C(=O)Cc2cc(NS(=O)(=O)c3cccs3)ccc2O[C@@H]1CN(C)Cc1ccc(Oc2ccccc2)cc1	97*	.	.	.
C[C@H](CO)N1C[C@H](C)[C@@H](CN(C)Cc2ccccc2F)Oc2ncc(C#CCN(C)C)cc2C1=O	.	.	.	i
COc1ccc(NC(=O)CSc2nc3c(c(-c4cccs4)c2C#N)CCCC3)cc1	37	3	29	i
CC(C)NC(=O)Nc1ccc2c(c1)C(=O)N([C@@H](C)CO)C[C@@H](C)[C@@H](CN(C)Cc1ccncc1)O2	8	-1	.	.
C[C@H](CO)N1C[C@H](C)[C@H](CN(C)C(=O)Nc2ccc(F)cc2)Oc2ccc(NC(=O)Nc3ccc(C(F)(F)F)cc3)cc2C1=O	112*	.	.	.
COc1ccc(CN(C)C[C@@H]2Oc3ccc(NS(=O)(=O)c4cccs4)cc3CC(=O)N([C@H](C)CO)C[C@H]2C)cc1	16	-1	.	.
CCOc1ccc(NC(=O)CSc2nnc(-c3ccc(Cl)cc3)n2C)cc1	-13	1	3	i
COc1ccc(OC)c(N/C=C(\C#N)c2nc(-c3cc4ccccc4oc3=O)cs2)c1	41	.	.	.
COc1ccc(CN(C)C[C@@H]2Oc3c(NC(=O)Nc4ccc(OC)cc4)cccc3C(=O)N([C@H](C)CO)C[C@H]2C)cc1	65	.	1	i
COc1ccc(-n2c(CC#N)nnc2SCc2c(C)c(C)c(C)c(C)c2C)cc1	102*	.	.	.
C[C@@H]1CN([C@H](C)CO)C(=O)c2cc(NS(=O)(=O)c3cccs3)ccc2O[C@@H]1CN(C)Cc1ccc(C(=O)Nc2ccccc2N)cc1	110*	.	.	.
SMILES	NOMO-1 viab	STK33 inh	p53 PUMA act	ID4 binder
COc1ccc(NC(=O)Nc2ccc3c(c2)C(=O)N([C@@H](C)CO)C[C@@H](C)[C@@H](CN(C)Cc2ccc(Oc4ccccc4)cc2)O3)cc1	117*	1	.	.
C[C@H](CO)N1C[C@H](C)[C@H](CN(C)Cc2ccc(C(F)(F)F)cc2)Oc2c(NC(=O)Nc3ccc(F)cc3)cccc2C1=O	69	.	-11	i
C[C@@H]1CN([C@@H](C)CO)C(=O)c2cc(N(C)C)ccc2O[C@H]1CN(C)Cc1ccc(-c2ccccc2)cc1	25	.	.	.
O=C(COc1ccc(Cl)cc1CO)Nc1ccccc1F	8	-6	128*	i
C[C@@H]1CN([C@@H](C)CO)C(=O)c2cccc(NC(=O)Nc3ccc4c(c3)OCO4)c2O[C@@H]1CN(C)Cc1ccc(C(F)(F)F)cc1	82*	.	.	.
COc1ccc(OC)c(NC(=O)CSc2nnc(-c3cccnc3)s2)c1	110*	3	-11	i
Cc1nc(SC2CCCCN(C(=O)c3ccc(Cl)cc3)C2=O)c2c3c(sc2n1)CCCC3 (stereo unspecified)	93*	.	.	.
COC(=O)c1sc(=S)sc1C(=O)OC	96*	-4	.	.
CC(C)NC(=O)N(C)C[C@@H]1Oc2ccc(NS(C)(=O)=O)cc2C(=O)N([C@@H](C)CO)C[C@@H]1C	11	-2	.	.
Cc1ccc(S(=O)(=O)N(C)C[C@H]2Oc3ccc(NC(=O)Nc4ccc(C(F)(F)F)cc4)cc3C(=O)N([C@@H](C)CO)C[C@@H]2C)cc1	-5	2	.	.
C[C@@H]1CN([C@@H](C)CO)C(=O)c2cccc(NC(=O)Nc3ccc(C(F)(F)F)cc3)c2O[C@@H]1CN(C)Cc1ccccc1	89*	.	.	.
C[C@H](CO)N1C[C@H](C)[C@H](CN(C)Cc2ccc(C(=O)O)cc2)Oc2c(NC(=O)c3cnccn3)cccc2C1=O	2	.	.	.
C[C@H]1CN([C@@H](C)CO)C(=O)c2cccc(NC(=O)c3cnccn3)c2O[C@@H]1CN(C)Cc1ccc(C(=O)Nc2ccccc2N)cc1	108*	.	.	.
Oc1c(C(Nc2cccnc2)c2ccc(C(F)(F)F)cc2)ccc2cccnc12 (stereo unspecified)	109*	2	-31	i
COc1ccc([Si](C)(C)[C@@H]2[C@@H](CCn3cc(CCO)nn3)O[C@]3(C(=O)N(Cc4cccc(N5CCOC5=O)c4)c4ccccc43)[C@H]2C)cc1	.	?	.	i
COC(=O)c1ccc(NC(=O)CN(c2ccccc2Br)S(C)(=O)=O)cc1	15	-6	15	i
COc1ccc(S(=O)(=O)Nc2ccc3c(c2)C(=O)N([C@H](C)CO)C[C@@H](C)[C@H](CN(C)Cc2ccc(Oc4ccccc4)cc2)O3)cc1	105*	0	.	.
CCOc1ccc(-c2nnc(SCC(=O)c3ccccc3N)n2C)cc1	22	0	67*	i
CC(C)NC(=O)Nc1ccc2c(c1)C(=O)N([C@@H](C)CO)C[C@@H](C)[C@@H](CN(C)C(=O)Nc1ccc(F)cc1)O2	-15	.	.	.
C[C@@H]1CN([C@@H](C)CO)C(=O)c2cccc(NC(=O)Nc3ccc(C(F)(F)F)cc3)c2O[C@H]1CN(C)C(=O)Nc1ccc2c(c1)OCO2	89*	.	.	.
C[C@H]1CN([C@@H](C)CO)C(=O)Cc2cc(NS(=O)(=O)c3ccc(F)cc3)ccc2O[C@H]1CN(C)S(=O)(=O)c1ccc(F)cc1	13	-2	.	.
C[C@@H]1CN([C@@H](C)CO)C(=O)Cc2cc(NC(=O)Cn3cnnn3)ccc2O[C@@H]1CN(C)S(=O)(=O)c1cccs1	3	2	.	.

Assay outcomes (PubChem)
